Data as given in PubChem BioAssay.
For some of these results: Entries with a potency or affinity are not part of this list. The source made the active and inactive calls. Unless noted, no rule for the calls is given here.

Experiments:
[1] = antimalarial activity against Dd2 strain (AID 2302;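 active = growth inhibition above 50% at the single 2 µM test dose, taken to imply half-maximal potency below 2 µM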;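 also: 0% = DMSO untreated growth and 100% = chloroquine plus artemisinin killed control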); conditions: P. falciparum Dd2 in RBCs, LDH growth readout, 72 h; at 2 µM; stronger effect = higher value
[2] = human hepatoma cell viability loss – ATP luminescence, cytotoxicity control for P. falciparum antimalarial project, primary screen (AID 2303;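 active = inhibition above 50%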;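 also: 0% = DMSO wells and 100% = digitonin-killed cells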); conditions: HepG2 viability, 24-48 h, at 10 µM, stronger effect = higher value
[3] = molecular target: L-lactate dehydrogenase (Plasmodium falciparum (isolate CDC / Honduras)) (UniProt Q27743); assay: PfLDH activity inhibition – cell lysate, 3D7 strain, counter-screen for P. falciparum growth inhibition project (AID 2304);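 also: 0% = vehicle and 100% = reference inhibitor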; conditions: P. falciparum 3D7 crude extract, LDH APAD/NBT absorbance; at 2 µM; stronger effect = higher value
[4] = inhibition of 3D7 malaria parasite growth – strain 3D7 (AID 2306);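 also: 0% = DMSO wells and 100% = chloroquine plus artemisinin control wells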; conditions: P. falciparum 3D7 erythrocytic growth, LDH absorbance, 72 h; at 2 µM; stronger effect = higher value
[5] = molecular target: Calcium-dependent protein kinase 1 (Plasmodium falciparum (isolate 3D7)) (UniProt P62344); assay: PfCDPK1 kinase inhibitors, biochemical, TCAMS library (AID 1159585; cut-off not given, nearly all actives have IC50 up to about 0.98 µM;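 also: inhibitors leave more ATP so luminescence rises with inhibition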); conditions: recombinant PfCDPK1, Kinase-Glo ATP depletion luminescence
[6] = molecular target: Plasmodium falciparum protein kinase 6 (PK6, PF3D7_1337100) (UniProt Q8IDW1); assay: PfPK6 kinase inhibitors, biochemical, TCAMS library (AID 1159586); conditions: recombinant PfPK6, Kinase-Glo ATP depletion luminescence
[7] = molecular target: Protein kinase 7 (PK7), Plasmodium falciparum 3D7 (PF3D7_0213400) (UniProt Q7YTF7); assay: inhibition of Plasmodium PK7 catalytic activity – biochemical, TCAMS antimalarial set, Kinase-Glo luminescence (AID 1159587); conditions: recombinant PfPK7, Kinase-Glo ATP depletion luminescence
[8] = molecular target: Calcium-dependent protein kinase 4 (Plasmodium falciparum (isolate 3D7)) (UniProt Q8IBS5); assay: PfCDPK4 kinase inhibitors, biochemical, TCAMS library (AID 1159588; cut-off not given, nearly all actives have IC50 up to about 0.91 µM); conditions: recombinant PfCDPK4, Kinase-Glo ATP depletion luminescence
Sequence of Calcium-dependent protein kinase 4 (Plasmodium falciparum (isolate 3D7)) (Q8IBS5 whole entry, looked up): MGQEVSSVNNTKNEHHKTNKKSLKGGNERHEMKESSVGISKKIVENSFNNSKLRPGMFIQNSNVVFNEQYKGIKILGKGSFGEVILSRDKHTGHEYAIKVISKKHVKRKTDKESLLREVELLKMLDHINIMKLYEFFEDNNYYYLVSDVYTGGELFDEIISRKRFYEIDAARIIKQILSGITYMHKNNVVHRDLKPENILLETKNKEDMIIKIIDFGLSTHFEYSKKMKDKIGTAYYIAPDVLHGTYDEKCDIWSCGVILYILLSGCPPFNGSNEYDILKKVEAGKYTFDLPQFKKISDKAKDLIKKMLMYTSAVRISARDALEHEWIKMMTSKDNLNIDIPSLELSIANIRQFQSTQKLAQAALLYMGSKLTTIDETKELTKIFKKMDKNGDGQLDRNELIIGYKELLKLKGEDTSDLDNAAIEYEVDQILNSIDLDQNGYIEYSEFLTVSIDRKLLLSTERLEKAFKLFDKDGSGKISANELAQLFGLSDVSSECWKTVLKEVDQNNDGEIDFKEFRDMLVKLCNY

Sequence of Calcium-dependent protein kinase 1 (Plasmodium falciparum (isolate 3D7)) (P62344 whole entry, looked up): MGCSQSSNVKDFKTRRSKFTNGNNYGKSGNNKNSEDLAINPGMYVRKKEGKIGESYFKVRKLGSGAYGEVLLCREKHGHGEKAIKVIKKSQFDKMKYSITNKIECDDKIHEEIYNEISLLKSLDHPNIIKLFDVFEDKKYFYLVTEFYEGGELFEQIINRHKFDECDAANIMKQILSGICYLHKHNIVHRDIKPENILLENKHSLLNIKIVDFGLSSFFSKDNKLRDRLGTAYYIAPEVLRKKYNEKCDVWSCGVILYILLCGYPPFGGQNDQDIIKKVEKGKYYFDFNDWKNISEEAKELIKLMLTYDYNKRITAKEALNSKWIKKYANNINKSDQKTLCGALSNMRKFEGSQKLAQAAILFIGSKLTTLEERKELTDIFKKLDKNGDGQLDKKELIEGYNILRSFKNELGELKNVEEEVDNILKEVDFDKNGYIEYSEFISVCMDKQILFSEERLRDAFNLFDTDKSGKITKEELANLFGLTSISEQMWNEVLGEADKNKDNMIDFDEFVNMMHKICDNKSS
Sequence of L-lactate dehydrogenase (Plasmodium falciparum (isolate CDC / Honduras)) (Q27743 whole entry, looked up): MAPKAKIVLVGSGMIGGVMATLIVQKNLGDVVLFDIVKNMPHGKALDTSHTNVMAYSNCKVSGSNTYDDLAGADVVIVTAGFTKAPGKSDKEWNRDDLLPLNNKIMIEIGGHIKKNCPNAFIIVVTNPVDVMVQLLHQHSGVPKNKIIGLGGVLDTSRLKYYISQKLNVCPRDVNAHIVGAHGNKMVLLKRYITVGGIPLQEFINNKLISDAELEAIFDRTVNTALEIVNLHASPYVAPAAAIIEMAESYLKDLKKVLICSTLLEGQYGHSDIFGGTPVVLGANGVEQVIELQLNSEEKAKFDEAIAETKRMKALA
Sequence of Protein kinase 7 (PK7), Plasmodium falciparum 3D7 (PF3D7_0213400) (Q7YTF7 1-343): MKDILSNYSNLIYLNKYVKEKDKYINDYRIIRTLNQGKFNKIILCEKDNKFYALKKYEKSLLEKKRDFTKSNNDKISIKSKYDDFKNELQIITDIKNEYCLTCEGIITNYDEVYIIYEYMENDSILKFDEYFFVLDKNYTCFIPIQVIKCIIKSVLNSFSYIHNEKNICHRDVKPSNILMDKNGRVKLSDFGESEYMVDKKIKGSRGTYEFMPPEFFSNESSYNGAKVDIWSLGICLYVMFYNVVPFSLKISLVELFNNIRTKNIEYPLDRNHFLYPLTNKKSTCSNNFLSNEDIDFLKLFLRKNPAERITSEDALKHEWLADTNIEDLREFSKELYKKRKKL
Sequence of Plasmodium falciparum protein kinase 6 (PK6, PF3D7_1337100) (Q8IDW1 1-305): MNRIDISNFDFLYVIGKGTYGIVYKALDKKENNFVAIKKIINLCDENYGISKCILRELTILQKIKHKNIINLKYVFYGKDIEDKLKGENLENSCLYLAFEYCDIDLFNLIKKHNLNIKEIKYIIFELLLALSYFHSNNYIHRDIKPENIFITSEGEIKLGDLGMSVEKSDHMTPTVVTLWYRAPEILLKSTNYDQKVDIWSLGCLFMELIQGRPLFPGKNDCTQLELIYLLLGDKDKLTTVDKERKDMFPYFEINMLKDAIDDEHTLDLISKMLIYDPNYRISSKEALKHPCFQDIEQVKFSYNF

OC(CNc1ccnc(Nc2cccc(CCN3CCOCC3)c2)n1)c1ccccc1 (stereo not drawn)
active: growth inhibition [4] 102%
inactive: growth inhibition [1] 14% | inhibition [2] 34% | inhibition [3] -1% | outcome [5] | outcome [6] | outcome [7] | outcome [8]

C=CCc1ccccc1OCC(O)CN(C1CCCCC1)C1CCCCC1 (stereo not drawn)
active: growth inhibition [1] 84% | inhibition [2] 50% | growth inhibition [4] 93%
inactive: inhibition [3] 1% | outcome [5] | outcome [6] | outcome [7] | outcome [8]

COc1cc2c(Nc3cccc(NC(=O)c4ccccc4)c3)ncnc2cc1OCCCN1CCOCC1
inactive: inhibition [2] -14% | inhibition [3] 5% | outcome [5] | outcome [6] | outcome [7] | outcome [8]
active: growth inhibition [1] 100% | growth inhibition [4] 101%

Cc1noc(C)c1-c1ccc(C(=C2CCCCCC2)c2ccc(O)cc2)cc1
inactive: inhibition [2] -7% | inhibition [3] 7% | outcome [5] | outcome [6] | outcome [7] | outcome [8]
active: growth inhibition [1] 96% | growth inhibition [4] 100%

COc1ccc(CNC(=O)NC2CCN(c3ccnc(Nc4cc(OC)c(OC)c(OC)c4)n3)C2)cc1 (stereo not drawn)
active: growth inhibition [1] 90% | growth inhibition [4] 91%
inactive: inhibition [2] -2% | inhibition [3] 3% | outcome [5] | outcome [6] | outcome [7] | outcome [8]

COc1ccc2c(c1)S(=O)(=O)N=C(N1CCCC1c1ccc(Cl)c(Cl)c1)N2C (stereo not drawn)
inactive: growth inhibition [1] 19% | inhibition [2] -2% | inhibition [3] 0% | outcome [5] | outcome [6] | outcome [7] | outcome [8]
active: growth inhibition [4] 89%

Nc1c(Cl)cc(C(O)CNCCCCCCCCCc2ccccn2)cc1Cl (stereo not drawn)
active: growth inhibition [1] 83% | growth inhibition [4] 98%
inactive: inhibition [2] 9% | inhibition [3] 2% | outcome [5] | outcome [6] | outcome [7] | outcome [8]

Cn1c(NC(=O)C2CCCN(C(=O)c3ccc(O)c(-c4ccc(Cl)c(Cl)c4)c3)C2)nc2ccccc21 (stereo not drawn)
inactive: inhibition [2] 0% | inhibition [3] -3% | outcome [5] | outcome [6] | outcome [7] | outcome [8]
active: growth inhibition [1] 99% | growth inhibition [4] 98%

CCN1CCC(N(Cc2ccc(-c3ccc(C(F)(F)F)cc3)cc2)C(=O)Cn2c(CCc3cccc(F)c3F)cc(=O)c3c2CCC3)CC1
inactive: inhibition [2] 49% | inhibition [3] -1% | outcome [5] | outcome [6] | outcome [7] | outcome [8]
active: growth inhibition [1] 85% | growth inhibition [4] 89%

CC(C)Sc1nc(-c2ccccc2)nc2c1COC(C)(C)C2
inactive: growth inhibition [1] 41% | inhibition [2] 2% | inhibition [3] -4% | outcome [5] | outcome [6] | outcome [7] | outcome [8]
active: growth inhibition [4] 98%

CCCc1cc(Cc2cnc(N)nc2N)cc(CC)c1O
active: inhibition [2] 56% | growth inhibition [4] 87%
inactive: growth inhibition [1] -3% | inhibition [3] -3% | outcome [5] | outcome [6] | outcome [7] | outcome [8]

c1ccc(CN2CCC(NCc3ccc(-c4cccc(CNC5CCCC5)c4)cc3)CC2)cc1
inactive: inhibition [3] -8% | outcome [5] | outcome [6] | outcome [7] | outcome [8]
active: growth inhibition [1] 100% | inhibition [2] 55% | growth inhibition [4] 101%

Cc1nc2ccc(-c3nc4ccc(N)cc4[nH]3)cc2[nH]1
inactive: inhibition [2] 6% | inhibition [3] -5% | outcome [5] | outcome [6] | outcome [7] | outcome [8]
active: growth inhibition [1] 80% | growth inhibition [4] 94%

Nc1ccc(-c2ccc3ccnc(N)c3c2)cc1
active: growth inhibition [1] 68% | growth inhibition [4] 102%
inactive: inhibition [2] 38% | inhibition [3] -1% | outcome [5] | outcome [6] | outcome [7] | outcome [8]

Cc1cc(=O)c(-c2ccc(Oc3cccc(OC(F)(F)F)c3)cc2)c(C)[nH]1
inactive: inhibition [2] 13% | inhibition [3] -5% | outcome [5] | outcome [6] | outcome [7] | outcome [8]
active: growth inhibition [1] 96% | growth inhibition [4] 97%

CCOc1ccc(C2CCN(CCN3CCC(NC(=O)c4ccc(-c5ccc(C(F)(F)F)cc5)cc4)CC3)CC2)c(OCC2CC2)c1
active: growth inhibition [1] 65% | growth inhibition [4] 99%
inactive: inhibition [2] 13% | inhibition [3] -9% | outcome [5] | outcome [6] | outcome [7] | outcome [8]

CC(=O)N1N=C(c2ccc(F)cc2)Sc2c1nc(-c1ccccc1)n2C(C)=O
inactive: inhibition [2] -11% | inhibition [3] -1% | outcome [5] | outcome [6] | outcome [7] | outcome [8]
active: growth inhibition [1] 67% | growth inhibition [4] 99%

NS(=O)(=O)c1cncc(-c2ccc3nccc(-c4cn[nH]c4)c3n2)c1
active: growth inhibition [1] 100% | growth inhibition [4] 99%
inactive: inhibition [2] 33% | inhibition [3] -2% | outcome [5] | outcome [6] | outcome [7] | outcome [8]

CC(C)(CNCc1cccc(Oc2ccccc2)c1)c1nc(-c2ccc(Cl)c(O)c2)c(-c2ccnc(N)n2)[nH]1
active: growth inhibition [1] 99% | growth inhibition [4] 97%
inactive: inhibition [2] 28% | inhibition [3] 4% | outcome [5] | outcome [6] | outcome [7] | outcome [8]

COc1ccc(CNc2ccnc(-n3cnc4cc(C)c(C)cc43)n2)cc1Cl
inactive: inhibition [2] 6% | inhibition [3] -8% | outcome [5] | outcome [6] | outcome [7] | outcome [8]
active: growth inhibition [1] 100% | growth inhibition [4] 100%

COc1cc2nc(NCCn3cccn3)nc(NCCc3ccccc3)c2cc1OC
active: growth inhibition [1] 100% | growth inhibition [4] 102%
inactive: inhibition [2] 12% | inhibition [3] -3% | outcome [5] | outcome [6] | outcome [7] | outcome [8]

O=C(NCc1cccc2ccccc12)C1CCCN(C(=O)c2ccc(O)c(-c3ccc(Cl)c(Cl)c3)c2)C1 (stereo not drawn)
active: growth inhibition [4] 92%
inactive: growth inhibition [1] 23% | inhibition [2] 1% | inhibition [3] -5% | outcome [5] | outcome [6] | outcome [7] | outcome [8]

Nc1c(Cl)cc(C(O)CNCCCCCCOCCc2ccc(O)cc2)cc1Cl (stereo not drawn)
inactive: inhibition [2] 13% | inhibition [3] -3% | outcome [5] | outcome [6] | outcome [7] | outcome [8]
active: growth inhibition [1] 97% | growth inhibition [4] 97%

CC(C)CCNc1nc(NCCc2ccccc2)c2cc(O)ccc2n1
active: growth inhibition [1] 97% | growth inhibition [4] 101%
inactive: inhibition [2] 6% | inhibition [3] 7% | outcome [5] | outcome [6] | outcome [7] | outcome [8]

CC(=O)Nc1ccc(S(=O)(=O)N2CCN(c3nc(NC4CCCC4)c4ccccc4n3)CC2)cc1
active: growth inhibition [4] 88%
inactive: growth inhibition [1] 2% | inhibition [2] 7% | inhibition [3] 1% | outcome [5] | outcome [6] | outcome [7] | outcome [8]

CN(C(=O)/C=C/c1cc(C(F)(F)F)ccc1F)C1CCN(CCCCCNC(=O)/C=C/c2ccc(Cl)c(Cl)c2)C1 (stereo not drawn)
active: growth inhibition [4] 93%
inactive: growth inhibition [1] 1% | inhibition [2] 16% | inhibition [3] -3% | outcome [5] | outcome [6] | outcome [7] | outcome [8]

COc1cc2c(cc1C(F)(F)F)N(C(=O)Nc1cc(OC(F)(F)F)cc(-c3cccnc3)c1)CC2
active: inhibition [2] 55% | growth inhibition [4] 100%
inactive: growth inhibition [1] 49% | inhibition [3] -3% | outcome [5] | outcome [6] | outcome [7] | outcome [8]

N=C(N)c1ccc(-c2cc3ccc(C(=N)N)cc3[nH]2)cc1
inactive: inhibition [2] 18% | inhibition [3] -2% | outcome [5] | outcome [6] | outcome [7] | outcome [8]
active: growth inhibition [1] 99% | growth inhibition [4] 99%

Cc1cccc2[nH]c(-c3cccc(-c4ccc(NC(=O)c5cnc[nH]5)cc4)c3)nc12
active: growth inhibition [4] 101%
inactive: growth inhibition [1] 48% | inhibition [2] 8% | inhibition [3] 3% | outcome [5] | outcome [6] | outcome [7] | outcome [8]

CN1CCN(c2ccnc3ccc(NC(=O)Nc4ccc(Br)cc4)cc23)CC1
active: growth inhibition [1] 99% | growth inhibition [4] 101%
inactive: inhibition [2] 12% | inhibition [3] -5% | outcome [5] | outcome [6] | outcome [7] | outcome [8]

CCCCCCC1(C)N=C(N)N=C(N)C1c1ccc(Cl)c(Cl)c1 (stereo not drawn)
active: growth inhibition [4] 94%
inactive: growth inhibition [1] 43% | inhibition [2] 18% | inhibition [3] -9% | outcome [5] | outcome [6] | outcome [7] | outcome [8]

N#Cc1ccc(NC(=NCc2ccc(Cl)cc2Cl)Nc2cccc(Cl)c2Cl)c(O)c1
inactive: inhibition [2] 3% | inhibition [3] -6% | outcome [5] | outcome [6] | outcome [7] | outcome [8]
active: growth inhibition [1] 75% | growth inhibition [4] 97%

CCCCCCNc1cc(C)nc(/N=C(\N)Nc2cccc(C(F)(F)F)c2)n1
inactive: inhibition [2] 44% | inhibition [3] -2% | outcome [5] | outcome [6] | outcome [7] | outcome [8]
active: growth inhibition [1] 100% | growth inhibition [4] 100%

COc1ccc2nccc([C@@H](O)CN3CCC(NCc4cc5ccccn5n4)CC3)c2c1
active: growth inhibition [4] 99%
inactive: growth inhibition [1] 18% | inhibition [2] 7% | inhibition [3] -8% | outcome [5] | outcome [6] | outcome [7] | outcome [8]

OC(CNc1ccnc(Nc2ccccc2)n1)c1ccc(C(F)(F)F)cc1 (stereo not drawn)
active: growth inhibition [4] 101%
inactive: growth inhibition [1] 39% | inhibition [2] 3% | inhibition [3] -2% | outcome [5] | outcome [6] | outcome [7] | outcome [8]

O=C(Nc1ccc(NC2=NCCN2)cc1)Nc1ccc(NC2=NCCN2)cc1
active: growth inhibition [1] 72% | growth inhibition [4] 88%
inactive: inhibition [2] -6% | inhibition [3] -1% | outcome [5] | outcome [6] | outcome [7] | outcome [8]

CC(C)NCc1ccc(-c2cccc(NC(=O)c3cccc(C#N)c3)c2)cc1
active: growth inhibition [1] 78% | growth inhibition [4] 100%
inactive: inhibition [2] 9% | inhibition [3] -6% | outcome [5] | outcome [6] | outcome [7] | outcome [8]

Cc1cc2nc(/N=C(\N)NC(=O)NC3CCCCC3)nc(C)c2cc1C
active: growth inhibition [1] 98% | growth inhibition [4] 94%
inactive: inhibition [2] 20% | inhibition [3] 2% | outcome [5] | outcome [6] | outcome [7] | outcome [8]

O=C(Nc1cccc(CN2CCCN(CC3CC3)CC2)c1)c1ccc(-c2ccccc2)cc1
active: growth inhibition [4] 96%
inactive: growth inhibition [1] 5% | inhibition [2] 15% | inhibition [3] 6% | outcome [5] | outcome [6] | outcome [7] | outcome [8]

COc1cccc2c(NN=Cc3ccccc3F)ccnc12
inactive: growth inhibition [1] 37% | inhibition [2] 6% | inhibition [3] 1% | outcome [5] | outcome [6] | outcome [7] | outcome [8]
active: growth inhibition [4] 96%

CCNc1cc(C(=O)N[C@@H](Cc2ccccc2)[C@H](O)CNC2(Cc3cccc(Cl)c3)CCC2)cc(N2CCCCS2(=O)=O)c1
inactive: inhibition [2] 22% | inhibition [3] 1% | outcome [5] | outcome [6] | outcome [7] | outcome [8]
active: growth inhibition [1] 83% | growth inhibition [4] 95%
